Consider 21 compounds from PubChem BioAssay (EPA / NIEHS).

Some structures have more than one record in an assay (separate samples or runs), and their calls can disagree. Calls of active or inactive are those of the source. Rule for the calls: active = hit-call score of the fitted dose curve at least 0.9, where 1 is the maximum; inactive = score below 0.9.

As usually defined, the AC50 is the concentration at which the activity in the assay is half-maximal.

Sequence of E-selectin (Homo sapiens) (P16581 whole entry, looked up): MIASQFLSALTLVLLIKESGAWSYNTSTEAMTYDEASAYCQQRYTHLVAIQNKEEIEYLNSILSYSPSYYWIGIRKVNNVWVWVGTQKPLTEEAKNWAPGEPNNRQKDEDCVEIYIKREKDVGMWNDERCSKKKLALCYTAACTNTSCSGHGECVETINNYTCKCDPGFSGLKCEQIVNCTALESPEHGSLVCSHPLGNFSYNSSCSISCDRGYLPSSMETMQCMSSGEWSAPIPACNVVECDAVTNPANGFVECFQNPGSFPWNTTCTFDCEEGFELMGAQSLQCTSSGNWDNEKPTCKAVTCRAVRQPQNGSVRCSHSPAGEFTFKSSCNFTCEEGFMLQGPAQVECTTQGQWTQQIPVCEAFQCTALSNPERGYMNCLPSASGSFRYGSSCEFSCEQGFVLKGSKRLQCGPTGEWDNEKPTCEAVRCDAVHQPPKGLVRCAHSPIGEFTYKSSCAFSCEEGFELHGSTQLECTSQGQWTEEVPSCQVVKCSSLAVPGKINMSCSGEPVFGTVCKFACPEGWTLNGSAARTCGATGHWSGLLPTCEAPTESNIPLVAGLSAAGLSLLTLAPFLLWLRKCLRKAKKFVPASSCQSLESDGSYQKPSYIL

Read-out in one experiment: E-selectin (Homo sapiens) (UniProt P16581)
As to the kind of experiment: BSK_3C_Eselectin: BioMAP Diversity Plus: 3C Assay for Eselectin Biomarker Activity (AID 2283015).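 Note: cell surface E-selectin protein quantified by ELISA 24 h after dosing.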 The following applies: primary human endothelial cells (HUVEC); actives raise or lower the signal. The essentials:
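Human vascular endothelium from umbilical vein is exposed to test chemicals for 24 h. E-selectin levels are read by ELISA and compared with DMSO controls.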
Consider `O=C(O)C(F)(F)C(F)(F)F`, for which the result was inactive.

`C=CC/C=C/C/C=C/C/C=C/C`: the result was inactive.

`C=C(C)C(=O)OCC(F)(F)C(F)(F)C(F)(F)C(F)(F)C(F)(F)C(F)(F)C(F)(F)F`: the result was inactive.

Read-out in the next experiment: Interleukin-1 alpha (IL1a), IL1A (gene 3552)
The experiment can be described thus: BSK_BE3C_IL1a: BioMAP Diversity Plus: BE3C Assay for Interleukin-1 alpha (IL1a) Biomarker Activity (AID 2283016). As to conditions: primary human bronchial epithelial cells; actives raise or lower the signal. The essentials:
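Signal from IL-1a ELISA, taken 24 h after chemical dosing of human bronchial epithelial cells, is compared with DMSO as baseline using bidirectional curve fitting.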
As to `Oc1ccc(Nc2ccccc2)cc1`, the AC50 is 13.4 µM (active).

As for `NC(=O)C(F)(F)C(F)(F)C(F)(F)C(F)(F)F`, the result was inactive.

In the case of `FC(F)(F)C(F)(F)C(F)(F)C(F)(F)CCI`, the result was inactive.

With `CCCCCCCCC(F)(F)C(F)(F)C(F)(F)C(F)(F)C(F)(F)C(F)(F)F`, the result was inactive.

`C=CC(=O)OCC(F)(F)C(F)(F)C(F)(F)C(F)(F)C(F)(F)C(F)(F)C(F)(F)F`: the outcome was inactive.

Consider `Nc1ccc([N+](=O)[O-])cc1O`, for which the outcome was inactive.

On to `FC(F)(F)C(F)(F)C(F)(F)C(F)(F)C(F)(F)C(F)(F)C(F)(F)C(F)(F)F`, for which the result was inactive.

Take `O=C(O)C(F)(OC(F)(F)C(F)(OC(F)(F)C(F)(F)C(F)(F)F)C(F)(F)F)C(F)(F)F` (stereo not drawn): the result was inactive.

Turning to `Cc1ccc(S(=O)(=O)OCC(F)(F)C(F)(F)C(F)(F)C(F)(F)C(F)(F)C(F)F)cc1`, the AC50 was 44.8 µM (active) and the outcome was inactive.

Regarding `CCCCNc1ccccc1`, the result was inactive.

For the compound `CCO[Si](CCC(F)(F)C(F)(F)C(F)(F)C(F)(F)C(F)(F)C(F)(F)F)(OCC)OCC`, the result was inactive.

Consider `CCc1ccc(C(c2ccc(CC)cc2)C(Cl)Cl)cc1`, for which the outcome was inactive.

For the compound `O=C(O)C=C(C(F)(F)F)C(F)(F)F`, the outcome was inactive.

In the case of `CCN(CC)c1ccc2c(C)cc(=O)oc2c1`, the result was inactive.

On to `C=CC(F)(F)C(F)(F)C(F)(F)C(F)(F)C(F)(F)C(F)(F)C(F)(F)C(F)(F)F`, for which the result was inactive.

Take `CCc1c(Br)c(Br)c(Br)c(Br)c1Br`: the result was inactive.

For the compound `OCC(F)(F)C(F)(F)C(F)(F)F`, the result was inactive.

Regarding `CCCCC(CC)COP(=O)(O)OCC(CC)CCCC` (stereo not drawn), the result was inactive.

Take `O=C(O)C(F)(F)C(F)(F)F`: the result was inactive.

Regarding `C=CC/C=C/C/C=C/C/C=C/C`, the outcome was inactive.

`C=C(C)C(=O)OCC(F)(F)C(F)(F)C(F)(F)C(F)(F)C(F)(F)C(F)(F)C(F)(F)F`: the outcome was inactive.

Read-out in a further experiment: Monocyte Chemoattractant Protein-1 (MCP1), CCL2 (gene 6347)
As to the kind of experiment: BSK_3C_MCP1: BioMAP Diversity Plus: 3C Assay for Monocyte Chemoattractant Protein-1 (MCP1) Biomarker Activity (AID 2283017). As to conditions: primary human endothelial cells (HUVEC); actives raise or lower the signal. The essentials: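 Endothelial cells from human umbilical vein are dosed with chemical, cultured 24 h, then assayed for MCP-1 by ELISA; both increases and decreases are modelled against DMSO controls.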
As for `Oc1ccc(Nc2ccccc2)cc1`, the result was inactive.

In the case of `NC(=O)C(F)(F)C(F)(F)C(F)(F)C(F)(F)F`, the result was inactive.

Consider `FC(F)(F)C(F)(F)C(F)(F)C(F)(F)CCI`, for which the result was inactive.

On to `C=CC(=O)OCC(F)(F)C(F)(F)C(F)(F)C(F)(F)C(F)(F)C(F)(F)C(F)(F)F`, for which the result was inactive.

For the compound `CCO[Si](CCC(F)(F)C(F)(F)C(F)(F)C(F)(F)C(F)(F)C(F)(F)F)(OCC)OCC`, the outcome was inactive.

`CCN(CC)c1ccc2c(C)cc(=O)oc2c1`: the result was inactive.

Take `CCc1c(Br)c(Br)c(Br)c(Br)c1Br`: the result was inactive.

In the case of `C=CC/C=C/C/C=C/C/C=C/C`, the result was inactive.
